# Results published in PubChem BioAssay (NCI).
# Compounds without any hit were thinned out: in the full panel of roughly 83,000, 20% have a hit.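 Treatment: one concentration, 48 hours, 96-well format. Scoring: percent growth, with anything below 10 considered active.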 A number with no mark means an inactive call. Activity calls are given as the source filed them.
# Key:
# Experiment in all cases: NCI-60 one-dose screen, 48 h (100 = growth as untreated, 0 = no growth, -100 = all killed)
# Settings in all cases: 10 µM unless noted
# SR leukemia = system: SR leukemia
# RPMI-8226 leukemia = system: RPMI-8226 leukemia
# OVCAR-8 ovarian = system: OVCAR-8 ovarian
# OVCAR-5 ovarian = system: OVCAR-5 ovarian
# OVCAR-4 ovarian = system: OVCAR-4 ovarian
# SK-OV-3 ovarian = system: SK-OV-3 ovarian
# IGROV1 ovarian = system: IGROV1 ovarian
# OVCAR-3 ovarian = system: OVCAR-3 ovarian
# HS 578T breast = system: HS 578T breast
# NCI/ADR-RES ovarian = system: NCI/ADR-RES ovarian
Compound,growth (SR leukemia),growth (RPMI-8226 leukemia),growth (OVCAR-8 ovarian),growth (OVCAR-5 ovarian),growth (OVCAR-4 ovarian),growth (SK-OV-3 ovarian),growth (IGROV1 ovarian),growth (OVCAR-3 ovarian),growth (HS 578T breast),growth (NCI/ADR-RES ovarian)
COc1ccc(-c2nc3sccn3c2-c2ccnc(NCCCNS(=O)(=O)c3ccc(C)cc3)n2)cc1,33.1%,23.2%,25%,93.4%,42.9%,56.1%,33.9%,45.4%,66.2%,20.8%
CN(C)CCCNC(=O)C(c1ccccc1)c1ccccc1,105%,101%,102%,111%,118%,112%,117%,113%,110%,97.7%
CCSc1nnc(Nc2ccc(C(C)C)cc2)s1,69.4%,72.2%,109%,87.1%,84%,104%,-7.13% (active),106%,132%,87.6%
COc1ccc(/C=C/C(=O)OCC(=O)NNC(=O)c2ccccc2)cc1OC,71.8%,79.7%,102%,113%,101%,113%,87.8%,99.8%,103%,116%
CN(C)C/C=C/C(=O)Nc1cc2c(Nc3ccc(F)c(Cl)c3F)ncnc2cc1OCCOC(F)F,14.8%,11.4%,26.6%,26.6%,16%,0.142% (active),-15.6% (active),-15.4% (active),-19.2% (active),20.1%
Cc1ccc2nc(-c3c(CCCO)noc3N)[nH]c(=O)c2c1,71.8%,90.4%,106%,120%,97.4%,106%,4.96% (active),104%,104%,123%
O=C(O)C(=Cc1c2ccccc2cc2ccccc12)C(=O)O,102%,103%,104%,112%,117%,107%,111%,118%,106%,98.3%
Cc1cc(Nc2nc(-c3ccc(F)cc3)nc3ccccc23)n[nH]1,20.4%,94.8%,95%,70.3%,41%,21%,11.3%,61.5%,25.1%,71%
O=C1c2ccccc2C(=O)c2c1oc1oc3c(c(=O)c21)c(=O)n(-c1ccccc1)c1ccccc31,11.4%,19.6%,48.2%,88.7%,18.8%,67.3%,71.8%,2.15% (active),90.5%,90.3%
O=C1CCCCN1CCCCC#Cc1ccccc1C#Cc1ccccn1,98.6%,107%,113%,95.2%,95.2%,118%,-11.3% (active),104%,118%,92.2%
N#CC1=C(N)n2nc(-c3ccncc3)nc2NC1c1cccc2ccccc12 (stereo not given),80.3%,74.9%,92.7%,100%,80.4%,98.2%,91.2%,97.4%,80.5%,91.9%
O=C(CCl)NCCNc1nccc(Nc2ccc(S(=O)(=O)Nc3ccccn3)cc2)n1,19.4%,14.8%,32.7%,15.7%,29.4%,61.9%,8.94% (active),-6.7% (active),73.1%,46.5%
O=c1oc2cc(OS(=O)(=O)c3ccc(F)cc3)ccc2c2c1CCCCC2,53.7%,34.8%,77.6%,66.2%,58.1%,95.9%,95.2%,77.8%,88%,51.1%
Nc1c(C(=O)Nc2cccc([N+](=O)[O-])c2)sc2nc3c(cc12)C(O)CCC3 (stereo not given),21%,52%,82.3%,78.7%,80.2%,46.3%,52.5%,33.1%,71.8%,47.8%
Cc1cc(Nc2nc(C(=O)Nc3ccccc3)nc3ccccc23)n[nH]1,33%,59.6%,75.6%,82.2%,44.6%,39.3%,39.6%,78.1%,73.2%,44.2%
CC/C=C\C/C=C\C[C@H](O)C/C=C1/C(=O)C=C[C@H]1C/C=C\CCC(=O)OC,7.38% [8.25 µM] (active),3.22% [8.25 µM] (active),15.3% [8.25 µM],71.1% [8.25 µM],43.3% [8.25 µM],85.6% [8.25 µM],37.3% [8.25 µM],4.28% [8.25 µM] (active),69.1% [8.25 µM],39.8% [8.25 µM]
O=C(Nc1cccc(C(F)(F)F)c1)Nc1ccc(OCc2nnc(-c3ccccc3)o2)c(F)c1,5.85% (active),2.02% (active),38.5%,50.9%,34.5%,69.1%,45.9%,15.6%,39.2%,37%
Cc1ccc(S(=O)(=O)NCCCNc2nccc(-c3c(-c4ccccc4)nc4sccn34)n2)cc1,33.9%,25.6%,37.9%,117%,48.4%,57.9%,35.7%,38%,74.9%,49%
COc1ncc(-c2ccc3ncnc(Nc4cccc(Cl)c4)c3c2)cc1NS(=O)(=O)CCN1CCOCC1,9.25% (active),12.7%,16.9%,6.39% (active),33.1%,-25.9% (active),-36.9% (active),5.82% (active),-21.1% (active),30.1%
COc1ncc(-c2ccc3ncnc(Nc4cccc(Cl)c4)c3c2)cc1N(S(C)(=O)=O)S(C)(=O)=O,92.6%,55.8%,73.8%,43.2%,77.3%,52.2%,-28.6% (active),54.9%,49.7%,72.7%
c1ccc(CCn2nnc3c(Nc4ccc(N5CCOCC5)cc4)ncnc32)cc1,36%,68.2%,86.2%,88.1%,89.3%,93.1%,95.3%,85.9%,97.3%,78.8%
CC/C=C\C[C@H](O)C/C=C1/C(=O)C(Cl)=C[C@@H]1C/C=C\CCCC(=O)OC,1.41% (active),-12.2% (active),1.69% (active),-30% (active),-47.3% (active),8.03% (active),-12.6% (active),-87.8% (active),35.2%,14%
CC(=O)Nc1ccc(S(=O)(=O)NC(CCC(=O)Nc2ccc(Cl)cc2)C(=O)O)cc1 (stereo not given),77.9%,99.1%,97.4%,77.7%,94%,93.7%,112%,107%,98.4%,100%
CC1=NN2C(=NC3=C(CCC/C3=C\c3ccc(Cl)cc3)C2c2ccc(Cl)cc2)S1 (stereo not given),64.5%,-18.4% (active),90.2%,103%,86.8%,115%,103%,108%,101%,106%
CC(CCc1ccccc1)NC(=O)c1n[nH]c(=O)c2ccccc12 (stereo not given),60.7%,85.6%,101%,118%,102%,118%,3.79% (active),112%,96.8%,121%
CCN1C(=O)N(CC)C2Nn3c(s/c(=C\c4cccc(F)c4)c3=O)=NC21 (stereo not given),36.2%,90.7%,77.4%,86.8%,67.5%,102%,84.8%,43%,75.5%,30.6%
